# Screens (PubChem)
# APP transl inh: inhibitors of APP translation via 5'UTR reporter, primary screen, APP 5'UTR luciferase, SH-SY5Y cells; SH-SY5Y APP 5'UTR-luciferase reporter, luminescence; inhibition, % at 2 µM; 0.82% of 190,000 active; AID 1285, 2008;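 active = inhibition above a set limit, derived from the sample mean plus 3 SD, cut at about 45% in these data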
# aSyn 5UTR inh: MLPCN primary screen, SNCA 5' untranslated region; inhibition, % (tested at 7.5 µM); AID 1813, 2009; 0.82% of 300,000 active; alpha-synuclein 5'UTR reporter, inhibitor activity; in the data active = inhibition above about 60%;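 also: H4 neuroglioblastoma cells stably carrying SNCA 5'UTR luciferase fusion; 0% = DMSO wells and 100% = positive control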
# Ba/F3 V617F tox: reduced viability of JAK2V617F-dependent Ba/F3 cells, primary screen, JAK2V617F inhibitor project, cell-based, Ba/F3 EpoR-JAK2V617F, luminescence. ATP luminescence. inhibition, % at 5.6 µM. 1.1% of 220,000 active. AID 1446, 2008;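 active = inhibition above the campaign mean plus 3 SD over all tested compounds, cut at about 24% in these data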;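 also: cytokine-independent growth of Ba/F3 cells driven by EpoR plus mutant JAK2; 0% = DMSO-treated cells and 100% = JAK inhibitor I control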
# BaF3 tox: parental Ba/F3 cell viability inhibition, counter-screen for JAK2V617F inhibitor project, murine pro-B, CellTiter-Glo luminescence; AID 1486, 2009; CellTiter-Glo ATP luminescence; inhibition, % at 5.6 µM; 1.1% of 220,000 active;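 active = inhibition above a per-campaign cutoff, the mean inhibition of all tested compounds plus 3 SD, cut at about 27% in these data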;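 also: 0% = DMSO wells and 100% = JAK Inhibitor I control wells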
# IEC-6 cytotox: cytotoxicity in IEC-6 intestinal epithelial cells, primary screen, cytotoxicity control for KLF5 inhibitor project, cell-based, luminescence; inhibition, % at 5 µM; AID 1825, 2009; 0.78% of 290,000 active; IEC-6 cytotoxicity, luminescence viability;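 also: 0% = plate median of test compound wells and 100% = cytotoxic reference compound wells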
# KLF5 inhibitor: KLF5 expression inhibitors, primary screen, DLD-1 cells, luminescence. DLD-1 KLF5 promoter-luciferase reporter. inhibition, % at 5 µM. 0.23% of 290,000 active. AID 1700, 2009;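 active = inhibition above a per-plate limit of that plate's mean compound inhibition plus 3 SD, cut at about 60% in these data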;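 also: 0% = DMSO wells and 100% = LY294002 at 200 µM; higher means less KLF5 promoter-driven luciferase light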
# IEC-6 cytotox cf: cytotoxic compounds in IEC-6 epithelial cells, confirmation, cytotoxicity control, cell-based, luminescence. shares compounds with IEC-6 cytotox. IEC-6 rat intestinal epithelial viability. inhibition, % at 5 µM. 63% of 1,900 active. AID 1907, 2009;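 also: 0% = vehicle and 100% = reference cytotoxic drug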
# * = called active by the depositor; x = no result shown. Shown are actives, neighbours in structure and some others; about 2.2% of the full set was active somewhere. Rule as the data show it, unless noted: active = inhibition above about 22%; inactive = the rest.
SMILES,APP transl inh,aSyn 5UTR inh,Ba/F3 V617F tox,BaF3 tox,IEC-6 cytotox,KLF5 inhibitor,IEC-6 cytotox cf
Cc1cccnc1Sc1c([N+](=O)[O-])ncn1C,-2,-27,-1,4,-2,-37,x
Clc1ccc(C2=Nn3c(nnc3-c3n[nH]c4c3CCC4)SC2)cc1,89*,58,55*,50*,32*,-10,50*
N#Cc1cccnc1N1CCN(C(=O)COCC(=O)O)CC1,x,-11,0,-4,-8,-19,x
CS(=O)(=O)c1ncc(Cl)c(C(=O)Nc2ccc3ccccc3c2)n1,96*,20,83*,52*,24*,5,21
Cc1ccccc1CNCCCSc1ncccn1,x,-3,x,x,-4,1,x
CCOC(=O)N1CCN(C(=O)CSc2ccc3nnc(-c4ccccn4)n3n2)CC1,-8,11,2,10,3,-4,x
CCNC(=S)N=Nc1c(O)n(Cc2ccc(Cl)cc2)c2ccccc12,0,-25,-1,2,-4,-17,x
CCOc1ccc(N(C)S(=O)(=O)c2cc(-c3cc(C)no3)ccc2OC)cc1,x,-2,x,x,3,2,x
CCOC(=O)Nc1ccc2nc(Sc3ccc(Cl)cc3)sc2c1,x,-41,21,25,38*,15,24*
Cc1ccc(/C=N/NC(=O)c2ccc3c(c2)OCCO3)s1,x,-118,65*,37*,34*,-36,49*
O=C(NCC1CCCN1S(=O)(=O)c1cccs1)C(=O)Nc1cccc(F)c1 (stereo not drawn),x,-18,x,x,x,x,x
Cc1ccccc1Oc1nc2c(C)cccn2c(=O)c1/C=C(\C#N)C(=O)NC1CCS(=O)(=O)C1 (stereo not drawn),x,21,-6,0,55*,11,29*
NC(=O)c1ccsc1NC(=O)c1coc2ccccc2c1=O,-167,-156,3,10,0,-93,x
CC(C)[C@H](NC(=O)c1c(F)cccc1F)C(=O)OCC(=O)NC(=O)NC1CCCC1,x,-3,x,x,4,-12,x
Cc1ccc(NC(=O)c2nsc(Cl)c2Cl)cc1,x,-113,2,-3,24*,-131,-4
CCOC(=O)CSC1=C(C#N)C(c2ccc(C)s2)CC(=O)N1 (stereo not drawn),91*,41,81*,77*,75*,53,53*
COc1ccc(NC(=O)c2cccnc2)c([N+](=O)[O-])c1,21,-7,66*,60*,46*,18,30*
O=c1cnc2ccccc2n1Cc1ccc(Br)cc1,x,-65,x,x,10,-37,x
Cc1ccc(S(=O)(=O)N(C)C)cc1NC(=S)Nc1cccc2ccccc12,x,19,x,x,62*,-9,4
COc1cccc(NC(=S)Nc2cccc3ccccc23)c1,x,-70,x,x,36*,-109,7
O=C(CCn1c(=O)oc2ccccc21)Nc1cccc([N+](=O)[O-])c1,x,-6,x,x,0,-29,x
Nc1cccc(-c2nc3ccc(C(=O)c4ccccc4)cc3[nH]2)c1,x,-276,x,x,72*,-4,60*
CO/N=C/c1ccc(OC)c(Oc2nc(OC)cc(OC)n2)c1,66*,8,-1,10,28*,14,3
CC(=O)c1cccc(NC(=O)c2ccc([N+](=O)[O-])o2)c1,x,-58,x,x,x,x,x
COc1cccc(OC)c1C(=O)Nc1ccccc1N1CCCCC1,x,23,x,x,26*,3,2
SMILES,APP transl inh,aSyn 5UTR inh,Ba/F3 V617F tox,BaF3 tox,IEC-6 cytotox,KLF5 inhibitor,IEC-6 cytotox cf
Nc1cccc(-n2nnnc2CN2CCOCC2)c1,-21,-14,-3,6,-5,-51,x
CC1CC2(C)Oc3ccccc3CC2C(C)C1CNCCCN(C)C (stereo not drawn),1,106*,102*,104*,34*,4,100*
COC(=O)c1nn(-c2ccc3c(c2)OCO3)cc1O,-64,-86,1,0,5,-58,x
C=CCc1cccc([C@@H]2[C@@H](C)CC[C@H]3C(=O)N4[C@@H](c5cc(OC)c(OC)c(OC)c5)c5[nH]c6ccccc6c5C[C@H]4C(=O)N23)c1,-3,31,-4,-1,34*,35,9
CC(C)CNC(=O)NC(=O)COc1ncnc2sccc12,-3,15,-3,0,-2,-26,x
c1ccc(CNc2c3ccccc3nc3ccccc23)cc1,x,-332,x,x,26*,-4,16
COc1ccc(NC(=O)c2ccc([N+](=O)[O-])o2)cc1,x,-320,x,x,44*,-20,1
O=C(Nc1cc(S(=O)(=O)Nc2ccc(Cl)cc2)ccc1N1CCCCC1)c1ccc(F)cc1,0,-3,-3,-1,3,-10,x
CCCS(=O)(=O)c1ncc(Cl)c(C(=O)Nc2ccc(S(=O)(=O)Nc3ncccn3)cc2)n1,x,16,x,x,-5,-26,x
N#CC1=C(N)Oc2cc(N)ccc2C1c1cccc(Br)c1 (stereo not drawn),x,119*,x,x,81*,61,54*
O=C(OCn1ncc(Br)c(Br)c1=O)c1ccccc1Cl,x,-40,40*,37*,23*,9,54*
CC(=O)Nc1ccc(NC2=CC(=O)c3ccccc3C2=O)cc1,x,-46,x,x,97*,-130,-1
CCCCC(=O)NC(c1ccc([N+](=O)[O-])cc1)c1c(O)ccc2ccccc12 (stereo not drawn),12,30,-1,2,10,-12,x
Cc1cccc(C(=O)Nc2ccccc2SCC2CSc3nc4ccccc4c(=O)n32)c1 (stereo not drawn),-11,38,-2,1,66*,-26,44*
CCOc1ccccc1/C=N/Nc1ccnc(=O)[nH]1,x,-10,x,x,2,-14,x
N#C/C(=N/Nc1ccc(OC(F)(F)F)cc1)C(N)=S,x,-71,50*,68*,28*,-61,35*
CCC(C)NS(=O)(=O)c1ccc(S(=O)(=O)N(CC(=O)Nc2ccccc2)CC2CCCO2)cc1 (stereo not drawn),3,7,0,3,2,-1,x
Cc1ccc(NC(=O)CNC(=O)c2cccs2)nc1,x,-36,x,x,x,x,x
CCCCn1c(SCc2c(C)noc2C)nc2cc(S(N)(=O)=O)ccc21,-11,-40,68*,62*,30*,-25,7
Cc1ccc(C)c(NS(=O)(=O)c2ccc(-c3cnc(C4CC4)o3)cc2)c1,x,93*,x,x,93*,61,62*
O=C(CCCl)Nc1nc2c(s1)CCc1ccccc1-2,x,33,x,x,30*,-14,18
CCN(CC)CCNc1ncnc2c1sc1nc(N3CCCC3)c3c(c12)CC(C)(C)OC3,-8,4,14,12,-5,-31,x
